Molecules are shown by their SMILES. For some of these results: Results with a measured potency or affinity are listed apart.

The values below come from PubChem BioAssay.

A short description of experiment [1]: polyglutamine-triggered caspase-3 activation inhibitors, cell-based (AID 1583). The settings on record: polyglutamine-induced caspase-3 activation, cell assay; stronger effect = higher value;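 tested at 10 µM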.
Experiment [2] in a line: suppressors of polyQ aggregation in yeast, 75Q-TubU reporter (AID 1593). The settings on record: Yeast 75Q polyglutamine aggregation reporter.
Experiment [3] can be described thus: rescue of polyQ-huntingtin neuronal dysfunction in worms, whole organism, C. elegans mechanosensory neurons, N-terminal huntingtin (AID 1599). To be noted: touch response, stronger effect = higher value.
Experiment [4] can be described thus: inhibitors of mitochondrial cytochrome c release, biochemical, purified mitochondria (AID 1603).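 Further: mouse liver mitochondria challenged with calcium chloride; signal normalized to the plate average as 100%.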 To be noted: stronger effect = lower value.
Experiment [5] in a line: inhibitors of polyQ protein aggregation (AID 1604). To be noted: polyglutamine-induced protein aggregation inhibition assay; stronger effect = higher value; tested at 2.5 µM.

In the case of `Oc1ccc(Cl)c2cccnc12`, in experiment [1], the inhibition (commonly the relative decrease from the control value, in per cent) is 19.1%. The score in experiment [2] was -0.02. In experiment [3], the rescue above control was -0.67. For the same compound, the cytochrome c release ratio in experiment [4] amounted to 0.81. In addition, the inhibition of aggregation in experiment [5] amounted to 63.5%.
For `CN(C)CCOC(=O)C(c1ccccc1)C1(O)CCCC1` (stereo not given), in that order: -1.25%, 1.17, -1.73, 0.87 and 90.7%.
Turning to `CCO/C([O-])=N/c1c[n+](N2CCOCC2)no1`, the inhibition in experiment [1] is -3.16%. Further, in experiment [2], the score amounted to 1.13. In experiment [3], this compound displayed a rescue above control of 3.21. In addition, in experiment [4], the cytochrome c release ratio was 0.83. In addition, the inhibition of aggregation in experiment [5] turned out to be 36.6%.
With `CC(=O)Oc1ccccc1C(=O)O`, in experiment [1], the inhibition was -10.2%. In experiment [2], this compound gave a score of 1.29. For the same compound, the rescue above control in experiment [3] came to 9.45. Also, the cytochrome c release ratio in experiment [4] turned out to be 1.35. In addition, in experiment [5], the inhibition of aggregation stood at 61.5%.
For `NC(=O)NO`, in that order: -0.33%, 1.4, -1.6, 0.82 and 85.9%.
As to `Cc1cccc(N(C)C(=S)Oc2ccc3ccccc3c2)c1`, the inhibition in experiment [1] is -3.4%. The compound also returned a score in experiment [2] of -1.43. In addition, the rescue above control in experiment [3] is -1.37. Also, the cytochrome c release ratio in experiment [4] worked out at 0.96. In addition, in experiment [5], the inhibition of aggregation is 57.4%.
For `CN1C(C(=O)Nc2ccccn2)=C(O)c2sccc2S1(=O)=O`, in that order: -15.4%, 0.84, -5.04, 1.03 and 69.7%.
For `Cc1cc(=O)n(-c2ccccc2)n1C`, in that order: 22%, 1.07, 2.73, 1.13 and 22.2%.
For `NC(N)=NS(=O)(=O)c1ccc(N)cc1`, in that order: -31.1%, 1.49, -3.67, 1.37 and 93.6%.
For the compound `Cc1cc(C2CCCCC2)n(O)c(=O)c1`, in experiment [1], the inhibition was 60.9%. This compound also came in with a score in experiment [2] of 0.13. The rescue above control in experiment [3] came out at 6.29. Besides, the cytochrome c release ratio in experiment [4] was determined as 0.91. Further, in experiment [5], the inhibition of aggregation was 72.2%.
For `CN(C)CCC(c1ccccc1)c1ccccn1` (stereo not given), in that order: 12.1%, 1.44, -9.39, 1 and -15.2%.
Take `NC(=O)NC1NC(=O)NC1=O` (stereo not given): in experiment [1], the inhibition was 2.28%. Moreover, the score in experiment [2] came to 1.2. Further, the rescue above control in experiment [3] is -1.57. Moreover, in experiment [4], the cytochrome c release ratio was found to be 0.93. In addition, in experiment [5], the inhibition of aggregation is 74.6%.
For `CCCOc1ccc2nc(NC(=O)OC)[nH]c2c1`, in that order: 0.98%, 1.01, 0, 0.9 and 22.1%.
For `CCN(CC)CCOCCOC(=O)C1(c2ccccc2)CCCC1`, in that order: -3.33%, 1.27, -4.04, 0.8 and 94.4%.
